# In PubChem BioAssay (NCATS):
# Records with an inconclusive call do not appear. The source made the active and inactive calls. Calls come from the whole dose curve; as a rule, active = well fitted cell-killing curve with a large enough effect; inconclusive = small, poorly fitted or top-dose-only effect; inactive = no such curve, though single readings can be large or run the other way.
# Assay: qHTS of pediatric cancer cell lines to identify multiple opportunities for drug repurposing: Primary screen for A673 cells (AID 1347092); note: nearly all actives have a fitted effect of over 45% in size
# Conditions: A673 Ewing sarcoma viability, CellTiter-Glo ATP luminescence, 48 h; series mostly up to 46 µM; activity change, negative = cytotoxic: at the top concentration
# Excerpt: Drug repurposing or repositioning has been offered as a strategy for drug development in oncology programs. This approach has special potential for childhood cancers and other rare or orphan diseases, where the expected return on new drug development has been a disincentive to pharmaceuticals. […] In this project we exploit the poly-pharmacology of drugs to discover new indications via phenotypic screening of a panel of 19 well-characterized cell lines derived from solid tumors seen in children and adolescents. The goal is to identify approved drugs with previously unrecognized anticancer properties that has the potential to reveal new mechanisms and biological processes involved in carcinogenesis or drug resistance. We employed a titration-based paradigm (quantitative high-throughput screening or qHTS), where all compounds were tested at multiple concentrations for their effect on cell viability. Concentration-response curves (CRCs) were derived directly from the primary screen, and both potency and efficacy values were used to identify compounds with robust bioactivity profiles. We screened the NIH Chemical Genomics Center (NCGC) Pharmaceutical Collection (NPC) and Mechanism Interrogation Plate (MIPE) small molecule collections of approved and investigational compounds against these cell lines; and measured metabolically active cells after 48 hours of compound treatment as a proxy for cell viability. […] Assay Submitter: Nathalia J. Martinez, National Center for Advancing Translational Sciences, National Institutes of Health, Rockville, MD, USA; email: natalia.martinez@nih.gov. Shen, M et al. Quantitative high-throughput phenotypic screening of pediatric cancer cell lines identifies multiple opportunities for drug repurposing. Oncotarget 2017 Dec 19;9(4):4758-4772. PMID 29435139.
# The cells were obtained from University of North Carolina (UNC), Pediatric Preclinical Testing Program (PPT), and Coriell Institute (CI). qHTS cell viability assay: Cells were assayed in growth media at a density of 500-1,000 cells/well. Five microliters of cells were dispensed into 1,536-well, white, solid-bottom, TC-treated plates (Greiner Bio One) using a multidrop dispenser and incubated at 37 degrees C, 5% CO2, under a humidified atmosphere for 5 hours. Twenty-three nanoliters of compounds and controls (neutral control DMSO or positive control bortezomib at final concentration of 2.3 uM) were subsequently transferred by Kalypsys pintool. For primary screens, the MIPE collection was tested at 11-point dilutions (final concentrations range from 0.78 nM to 46 µM) and the NPC collection at 8-point dilutions (final concentrations range from 0.59 nM to 46 µM). Compounds tested in follow-up screens were assayed at 11-point dilutions. Cells were incubated for 48 hours, followed by addition of 3 uL of CellTiter-Glo (Promega). After a 15min incubation at room temperature, samples were analyzed for luminescence intensity using a ViewLux High-throughput CCD imager equipped with clear filters.
# % is set by controls: 0 for no effect and ±100 for the full control effect.
row,Compound,"activity change, negative = cytotoxic"
1,CC(=O)Nc1ccccc1,4.33% (inactive)
2,OC[C@@H](O)[C@@H](O)[C@H](O)[C@H](O)CO,19.6% (inactive)
3,CNCc1ccccc1,-3.41% (inactive)
4,CN(C(=O)c1c(O)c2ccccc2n(C)c1=O)c1ccccc1,-11.3% (inactive)
5,Cc1cc(-n2nc3ccc(Cl)cc3n2)c(O)c(C(C)(C)C)c1,14.6% (inactive)
6,O=C(O)CCCCC1CCSS1 (stereo not given),5.39% (inactive)
7,CCCCCCCC(=O)OCC(COC(=O)CCCCCCC)OC(=O)CCCCCCC,8.21% (inactive)
8,CN/C(=C\[N+](=O)[O-])NCCSCc1csc(CN(C)C)n1,5.52% (inactive)
9,CC(=O)N(CC(O)CN(C(C)=O)c1c(I)c(C(=O)NCC(O)CO)c(I)c(C(=O)NCC(O)CO)c1I)c1c(I)c(C(=O)NCC(O)CO)c(I)c(C(=O)NCC(O)CO)c1I (stereo not given),-41.8% (inactive)
10,CC(C)(C)C(=O)OCOC(=O)[C@@H]1N2C(=O)[C@@H](NC(=O)[C@H](N)c3ccccc3)[C@H]2SC1(C)C,3.02% (inactive)
11,Cc1cc(OI)c(C(C)C)cc1-c1cc(C(C)C)c(OI)cc1C,10.2% (inactive)
12,CCOC(N)=O,4.84% (inactive)
13,O=c1[nH]cnc2nc[nH]c12,18.4% (inactive)
14,Cn1c(=O)c2c(ncn2CCO)n(C)c1=O,-26.8% (inactive)
15,COc1cc(O)cc(O)c1,-3.18% (inactive)
16,C=CCSCC1Nc2cc(Cl)c(S(N)(=O)=O)cc2S(=O)(=O)N1 (stereo not given),-6.1% (inactive)
17,CC[N+](CC)(CC(=O)Nc1c(C)cccc1C)Cc1ccccc1,11.6% (inactive)
18,Cn1c([N+](=O)[O-])cnc1COC(N)=O,3.21% (inactive)
19,CCC(C)(CN(C)C)OC(=O)c1ccccc1 (stereo not given),11.9% (inactive)
20,Cc1c(Cn2ccnc2)c2ccccc2n1CCC(=O)O,-0.656% (inactive)

row,Compound,"activity change, negative = cytotoxic"
1,CCCCCCCC(=O)OCC(O)CO (stereo not given),-10.5% (inactive)
2,Cc1c(C(=O)NCCO)[n+](=O)c2ccccc2n1[O-],-1.24% (inactive)
3,CC[N+](C)(CC)CCOC(=O)C1c2ccccc2Oc2ccccc21,12.5% (inactive)
4,Cc1onc(-c2ccccc2)c1-c1ccc(S(N)(=O)=O)cc1,2.93% (inactive)
5,O=C1C(c2[nH]c3ccccc3c2O)=Nc2ccccc21,-1.7% (inactive)
6,CCOc1ccccc1O[C@H](c1ccccc1)[C@H]1CNCCO1,0.235% (inactive)
7,NC(=O)NS(=O)(=O)c1ccc(N)cc1,8.52% (inactive)
8,NS(=O)(=O)c1ccc(C(=O)O)cc1,1.83% (inactive)
9,O=c1[nH]c2cc(C(F)(F)F)c(N3CCOCC3)cc2n(CP(=O)(O)O)c1=O,-14.6% (inactive)
10,OCCN1C[C@H](O)[C@@H](O)[C@H](O)[C@H]1CO,8.7% (inactive)
11,Cc1cc(=O)[nH]c(=S)[nH]1,9.84% (inactive)
12,CN1CCCN=C1COC(=O)C(O)(c1ccccc1)C1CCCCC1 (stereo not given),-5.65% (inactive)
13,O=C1CC[C@@H](C(=O)O)N1,-12% (inactive)
14,COc1ccccc1OC(=O)Oc1ccccc1OC,5.55% (inactive)
15,Cc1ccc(S(=O)(=O)NC(=O)NC2CCCCC2)cc1,-7.61% (inactive)
16,CC(=O)OCC(COC(C)=O)OC(C)=O,2.18% (inactive)
17,Cc1c(N(C)C)c(=O)n(-c2ccccc2)n1C,9.61% (inactive)
18,O=c1[nH]c(=O)n([C@H]2C[C@H](O)[C@@H](CO)O2)cc1I,2.45% (inactive)
19,CCN(CC)CCOC(=O)C(c1ccccc1)c1ccccc1,-5.33% (inactive)
20,C[C@H]1COc2c(C3(N)CC3)c(F)cc3c(=O)c(C(=O)O)cn1c23,1.21% (inactive)
